Paper PMC4336329 (PLoS ONE, 2015)
About 14,000 (4.5%) of roughly 310,000 compounds showed an effect of 50% or more. Effects have a minus sign here. Many of the other results were omitted from the sample, so strong results are more common in it than they were.

The compounds below were run against human ether-à-go-go-related gene (hERG) potassium channel (human, UniProt Q12809) (assay: primary screen, population patch clamp on CHO cells stably expressing hERG; higher = less effect of the substance).
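Note: peak tail current of the secondary pulse compared with the same well before compound.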

Sequence of human ether-à-go-go-related gene (hERG) potassium channel (Q12809 whole entry, looked up): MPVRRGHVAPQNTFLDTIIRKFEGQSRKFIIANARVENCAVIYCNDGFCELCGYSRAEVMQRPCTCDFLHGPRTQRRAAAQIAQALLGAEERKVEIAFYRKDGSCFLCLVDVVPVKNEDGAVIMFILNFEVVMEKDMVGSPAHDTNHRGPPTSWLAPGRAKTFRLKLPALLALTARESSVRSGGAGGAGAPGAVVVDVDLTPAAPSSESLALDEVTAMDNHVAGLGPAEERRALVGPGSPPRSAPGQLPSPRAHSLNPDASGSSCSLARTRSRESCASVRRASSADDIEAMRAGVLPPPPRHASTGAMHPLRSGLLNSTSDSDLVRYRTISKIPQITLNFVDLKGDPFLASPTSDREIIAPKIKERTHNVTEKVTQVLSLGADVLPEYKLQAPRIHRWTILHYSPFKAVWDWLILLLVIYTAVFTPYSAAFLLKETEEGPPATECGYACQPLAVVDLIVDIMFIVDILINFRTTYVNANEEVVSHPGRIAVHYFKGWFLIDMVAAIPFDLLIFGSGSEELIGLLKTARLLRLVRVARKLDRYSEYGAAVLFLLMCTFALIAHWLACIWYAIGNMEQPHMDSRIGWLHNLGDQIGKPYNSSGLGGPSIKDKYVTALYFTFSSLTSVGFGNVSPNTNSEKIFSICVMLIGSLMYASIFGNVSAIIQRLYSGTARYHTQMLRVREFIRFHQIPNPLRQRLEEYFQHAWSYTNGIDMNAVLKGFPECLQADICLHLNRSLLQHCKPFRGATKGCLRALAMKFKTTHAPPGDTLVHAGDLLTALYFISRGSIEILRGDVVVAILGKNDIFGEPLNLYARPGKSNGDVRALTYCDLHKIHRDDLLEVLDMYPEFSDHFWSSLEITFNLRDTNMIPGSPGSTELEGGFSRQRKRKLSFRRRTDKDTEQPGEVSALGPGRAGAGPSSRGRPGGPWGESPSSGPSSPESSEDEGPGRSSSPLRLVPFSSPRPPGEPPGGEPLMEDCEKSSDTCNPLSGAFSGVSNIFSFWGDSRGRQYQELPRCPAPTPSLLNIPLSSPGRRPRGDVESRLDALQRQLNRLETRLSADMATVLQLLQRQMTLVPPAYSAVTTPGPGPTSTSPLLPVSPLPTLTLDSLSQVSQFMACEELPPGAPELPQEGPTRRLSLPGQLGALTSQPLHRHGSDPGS

Row | Compound | hERG current change (%, negative = inhibition) at 10uM [%]
1 | O=C(O)c1ccc(-n2ccnc2)c([N+](=O)[O-])c1 | 32.1
2 | COc1ccc([N+](=O)[O-])cc1Nc1c2ccccc2nc2ccccc12 | 9.54
3 | COc1ccc(S(=O)(=O)N2CCCCCC2)cc1NC(=O)c1ccccc1F | 3.54
4 | CC(C(=O)NCc1ccc(Cl)cc1)n1cccc1C(=O)c1ccccc1 (centres unmarked) | -21.4
5 | CCn1cc(C(=O)NCC2CCCO2)c(=O)c2cc(S(=O)(=O)N3CCC(C)CC3)ccc21 (centres unmarked) | -28.1
6 | COC(=O)c1ccccc1NC(=O)CN1CCCCCC1 | 8
7 | c1ccc2c(c1)CC(CN1CCNCC1)O2 (centres unmarked) | -52.3
8 | COc1ccc(Nc2nc(N3CCCCC3)nc(N3CCCCC3)n2)c(OC)c1 | 15.2
9 | CC(C)Oc1ccc(CNC(=O)CC(c2ccccc2)c2cc(Cl)ccc2O)cc1 (centres unmarked) | 11.8
10 | Cc1cccc(C(=O)N2CCN(CCNC(=O)C(=O)Nc3ccc(F)cc3)CC2)c1 | -38.8
11 | CC(C(=O)NC1CCCC1)N1CCN(Cc2ccccc2)CC1 (centres unmarked) | 28.6
12 | CCOc1cccc(C=NCCc2ccc(OC)c(OC)c2)c1O | 12.4
13 | O=C(COC(=O)c1cnccn1)c1ccc(Cl)cc1 | 24.4
14 | Cc1cc(/N=C/C=C2\N(C)c3ccccc3C2(C)C)n(CCC#N)n1 | -29.8
15 | O=[n+]1c2c(n([O-])c3cc(F)c(F)cc31)CCCC2 | 10.2
16 | Cc1nn(C(C)C(=O)NC2CCC(C)CC2)c(=O)c2nn(-c3ccccc3)c(C)c12 (centres unmarked) | -28.3
17 | COC(=O)c1cccc(N2C(=O)c3ccccc3S2(=O)=O)c1 | -9.36
18 | CCCCCn1c(CN2CCN(c3cccc(Cl)c3)CC2)nc2c1c(=O)n(C)c(=O)n2C | -35.3
19 | COc1cc(C(C(=O)Nc2c(C)cccc2C)N(C)C(=O)c2ccc(-n3cnnn3)cc2)ccc1O (centres unmarked) | -67.7
20 | Cc1ccc(C(=O)OCc2nnc(-c3ccccc3)o2)cc1S(=O)(=O)N1CCOCC1 | -26.7
21 | O=C(NC(=S)Nc1ccccc1N1CCCCC1)c1cccs1 | 6.21
22 | COc1ccc(CNC(=O)C2CCN(C(=O)Cc3ccccc3)CC2)cc1 | -13.5

Row | Compound | hERG current change (%, negative = inhibition) at 10uM [%]
23 | CCCC(=O)N1CCN(Cc2ccc3c(c2)OCO3)CC1 | -3.83
24 | Cc1ccc(NC(=O)CSc2ccc3nnc(CCNC(=O)c4ccccc4)n3n2)c(C)c1 | -18
25 | CCc1ccc(OCC(=O)NNC(=O)C2CCN(c3ncnc4sc(C)c(C)c34)CC2)cc1 | -45.3
26 | Cc1cccc(N(CC(=O)N2CCOCC2)S(C)(=O)=O)c1 | 6.69
27 | CCc1ccc(-c2cc(C)no2)cc1S(=O)(=O)N1CCN(C(=O)c2ccco2)CC1 | -59.6
28 | Cc1ccc(N(C(=O)c2csnn2)C(C(=O)NC2CCCCC2)c2ccncc2)cc1 (centres unmarked) | -1.71
29 | COC(=O)c1ccccc1NC(=O)Nc1ccc(Cl)cn1 | -3.82
30 | Cc1sc2nc(C3CCCCC3)nc(SCC(=O)N3CC(=O)Nc4ccccc43)c2c1C | 52.8
31 | O=C(COC(=O)c1cc([N+](=O)[O-])ccc1N1CCOCC1)NCc1ccc(F)cc1 | -53.7
32 | Cc1ccc(CNC(=O)CSc2nc3ccccc3c(=O)n2CCCO)cc1 | -73
33 | O=C(CSc1nc2ccccc2[nH]1)NCCc1ccc(Cl)cc1 | -20.9
34 | COc1ccc(N(C)S(=O)(=O)c2cccc(C(=O)NCC(c3ccco3)N3CCCC3)c2)cc1 (centres unmarked) | -33.9
35 | CCOc1ccc2nc(C(=O)N3CCCC(C)C3)sc2c1 (centres unmarked) | -2.28
36 | CCN(CC)CC(=O)Nc1cc(N(C)C)nc2ccccc12.O=C(O)C(=O)O | -35.3
37 | Cl.c1ccc(CN2CCOCC2)cc1 | 22
38 | O=C(CSc1nnc(CNc2ccccc2)o1)N1CCN(C(=O)c2ccco2)CC1 | -17.3
39 | Cc1c(C#N)c(NC(=O)CCl)n(Cc2ccc(F)cc2)c1C | 12.8
40 | CC(=O)OCCNC(=O)c1cc2ccccc2oc1=O | 9.06
41 | CNC(=S)Nc1ccc([N+](=O)[O-])cc1 | 11.9
42 | O=C(C1CCCCC1)N(Cc1ccccc1)c1ccccn1 | 1.25
43 | O=C1CCC(C(=O)N2CCCC(C(=O)c3ccc4ccccc4c3)C2)=NN1 (centres unmarked) | -8.31
44 | Cc1nc2c3cc(Cl)ccc3n(CCN3CCCCC3)c2s1.Cl | -70
